Assay results published in PubChem BioAssay AID1851 (National Center for Advancing Translational Sciences (NCATS), 2009).
In all, about 16,000 compounds went through this assay and about 5,800 (36%) were called active. Roughly 23% stayed inconclusive and do not appear here. The call rests on the fitted dose curve; in most records, active means well fitted curve in the direction sought with a large enough effect; inconclusive means small, poorly fitted or top-dose-only effect, or effect the other way; inactive means no such curve, though single readings can be large or run the other way. Some of the results follow. Square brackets hold non-standard residues; d marks the D form. Peptide text beside a SMILES is read from it.

Biological target: Cytochrome P450 2C19 (Homo sapiens) (UniProt P33261)
Assay: Cytochrome panel assay with activity outcomes
Conditions: recombinant CYP, pro-luciferin dealkylation, luminescence, p450-cyp2c19; series mostly up to 57.1 µM
On the % scale 0 is the no-effect control and ±100 the full control effect.

Cytochrome P450 2C19 (Homo sapiens), sequence (P33261 whole entry, looked up): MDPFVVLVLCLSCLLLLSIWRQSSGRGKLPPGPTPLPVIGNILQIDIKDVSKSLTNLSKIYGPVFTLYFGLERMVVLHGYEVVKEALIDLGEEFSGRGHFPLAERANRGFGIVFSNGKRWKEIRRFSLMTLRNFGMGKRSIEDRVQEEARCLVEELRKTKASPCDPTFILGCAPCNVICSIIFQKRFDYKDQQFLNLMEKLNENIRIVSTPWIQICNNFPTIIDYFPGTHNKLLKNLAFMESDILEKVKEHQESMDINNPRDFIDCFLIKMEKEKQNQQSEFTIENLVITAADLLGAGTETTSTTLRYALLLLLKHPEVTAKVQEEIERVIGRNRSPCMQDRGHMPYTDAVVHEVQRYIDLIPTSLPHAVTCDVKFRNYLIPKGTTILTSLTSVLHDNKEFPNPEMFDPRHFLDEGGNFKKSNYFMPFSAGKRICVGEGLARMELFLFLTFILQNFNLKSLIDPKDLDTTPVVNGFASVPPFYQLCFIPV

AC50, active:
Clc1ccc(-c2nnc(-c3ccco3)o2)cc1 20 µM
c1csc(CNc2ncncc2-c2ccc3c(c2)OCO3)c1 0.794 µM
NC(=O)/C(=N\OC(=O)c1ccco1)c1nc(-c2ccc(Br)cc2)cs1 20 µM
COc1ccc(C(=O)NC(=S)NCc2ccccc2)cc1 5.01 µM
O=C(Nc1ccc(Cl)cc1)OCc1cc(-c2ccccc2Cl)on1 0.316 µM
COc1ccccc1CCn1c(=O)c(-c2ccccc2)nc2cncnc21 0.631 µM
O=C(OCC(=O)c1cccs1)c1cccc(C(=O)OCC(=O)c2cccs2)n1 17.8 µM
O=c1c(-c2cc(F)cc(F)c2)nc2cncnc2n1Cc1ccccc1Cl 1.58 µM
O=C1CSC(c2ccccn2)N1c1ccc(Cl)c(Cl)c1 (stereo not given) 3.55 µM
O=[N+]([O-])c1ccc(N2CCCC2)cc1N1CCCC1 4.47 µM
CC(C(=O)NCc1ccc2c(c1)OCO2)N1c2cccc3cccc(c23)S1(=O)=O (stereo not given) 0.794 µM
CC(C)(CO)Cc1cc(C(C)(C)C)c(O)c(C(C)(C)C)c1 25.1 µM
N#C/C(=C\c1cc(Cl)cc(Cl)c1O)C(=O)NC1CCCCC1 15.8 µM
Cn1c(SCC(=O)N2CCN(S(=O)(=O)c3ccccc3)CC2)nc2ccccc21 15.8 µM
CCC(=O)Nc1cc2c(cc1C(=O)c1ccccc1)OCCO2 14.1 µM
Nc1cc2c(nc3c4ccccc4c(N)cc3[n+]2-c2cccc3ccccc23)c2ccccc12 (tested in a mixture with another compound) 1 µM
COCCNC(=O)CCCCCn1c(=S)[nH]c2ccccc2c1=O 22.4 µM
CN1CCN(c2ncc3ncc(=O)n(CCc4ccccc4)c3n2)CC1 6.31 µM
O=C(NCc1ccco1)Nc1cccs1 11.2 µM
Cc1sc2nc(C3CC3)nc(SCC(=O)N3CC(=O)Nc4ccccc43)c2c1C 3.98 µM
COc1ccccc1-c1nccc(NCc2cccc(C)c2)n1 10 µM
O=C(c1ccc(N2CCCCC2)c([N+](=O)[O-])c1)N(Cc1ccccc1)c1ccccn1 14.1 µM
CCN(/C=N/c1sc2c(c1C#N)CCCCC2)CC 1.26 µM
COC(=O)N1CCC2(CCCN(c3ccccn3)C2)CC1 3.16 µM
O=C(Nc1cccc(NC(=O)c2ccc(-c3cccc(Br)c3)o2)c1)c1ccco1 2.51 µM
CCOC(=O)c1c(NC(=O)c2c(Br)cnn2C)c(C#N)nn1-c1ccccc1 11.2 µM
CC(C)CC(=O)Nc1ccccc1-c1nnn(CC(=O)N2CCc3ccccc3C2)n1 14.1 µM
COc1ccc2c(c1)CCc1sc(NC(=O)c3ccc(C)cc3)nc1-2 3.55 µM
COc1ccccc1C/C(N)=N/OC(=O)c1ccc(C)c([N+](=O)[O-])c1 8.91 µM
COC(=O)[C@@]1(Cc2ccc(F)cc2)[C@H]2c3cc(C(=O)N(C)C)n(Cc4ccc(C)o4)c3C[C@H]2CN1C(=O)c1ccccc1 15.8 µM
Clc1ccc(-c2ccnc(Oc3cc(Cl)ccc3Cl)n2)cc1 0.316 µM
COC(=O)c1cc(OC)c(OC)cc1NC(=O)CSc1ccccc1 3.16 µM
Cc1cccc(OC2(c3ccccc3)OC(=O)c3ccccc32)c1C (stereo not given) 2.51 µM
COc1ccc(C(=O)CN2CCN(c3ccc(F)cc3)CC2)cc1OC 14.1 µM
COc1ccc(N2CCN(C(=O)CSc3nnc4c5cc(C)ccc5n(C)c4n3)CC2)cc1 1 µM
Cc1cc(NC(=O)c2c(F)cccc2F)n(-c2nc3ccccc3[nH]2)n1 11.2 µM
OC(COCC1COc2ccccc2O1)CN1CCc2ccccc2C1 (stereo not given) 5.01 µM
OCCN(Cc1ccccc1)Cc1cccc(Cl)c1Cl 0.282 µM
N#Cc1cccc(-c2cc(NCc3cccs3)ncn2)c1 10 µM
O=C(CSCc1ccc(Cl)cc1)Nc1nccs1 2.51 µM
O=S(=O)(c1ccccc1)N1CCCC1c1nc2ccccc2s1 (stereo not given) 4.47 µM
O=c1c(-c2cccc(Cl)c2)nc2cncnc2n1Cc1ccccc1Cl 5.01 µM
CN(C)CN1CSC(=S)N(CN(C)C)C1 3.16 µM
O=C(Cc1ccc(Br)cc1)Nc1ccccc1Sc1ccccc1 0.178 µM
CCCCOC(=O)CCc1c(C)[nH]c(=O)c(C#N)c1C 10 µM
COc1ccc(-c2nnc(SCc3cccc(C)c3)n2N)cc1 2.51 µM
Cc1ccc(CNC(=O)CN2C(=O)COc3ccc(C)cc32)cc1 2.82 µM
O=C(O)/C(=C\c1ccncc1)c1cccc2ccccc12 2.51 µM
NC(=O)/C(=C\c1ccncc1)c1cccc2ccccc12 2.51 µM
COc1cccc(/C=N/n2c(=S)n(C)c3cc(C)c(C)cc32)c1OC 2.24 µM
CC(=O)N1CCc2cc(Br)cc(S(=O)(=O)N3CCN(C(=O)c4ccco4)CC3)c21 4.47 µM
Cc1cc2ccccn2c1C(=O)c1nc(N2CCOCC2)ncc1Cl 7.94 µM
O=C(Cn1nnc(-c2ccccc2)n1)OCc1ccccc1 3.98 µM
O=[N+]([O-])c1ccc(C=Nc2ccc(Cl)cc2Cl)s1 7.08 µM
CN(C)c1ccc(-c2nc3n(n2)C(c2cccnc2)C2=C(CC(C)(C)CC2=O)N3)cc1 (stereo not given) 14.1 µM

AC50, inactive:
CN(C)c1ncc2nc(-c3ccc(Cl)cc3)c(=O)n(Cc3cccs3)c2n1
Cc1c(NC(=S)N/N=C/c2ccc(O)cc2)c(=O)n(-c2ccccc2)n1C
Cc1ccc(S(=O)(=O)NC(=O)CSc2nc3ccccc3s2)cc1
Cc1noc(C)c1C(=O)N1CCC2(CCN(Cc3ccncc3)CC2)CC1
Cc1noc(C)c1-c1nccc(N2CCN(C)CC2)n1
CN1CCc2c(sc3c2c(=O)n(-c2ccccc2)c2nncn32)C1
Nc1nc2c(nc(Br)n2[C@@H]2O[C@H]3COP(=O)(O)O[C@H]3[C@@H]2O)c(=O)[nH]1
COc1nc(OCCNC(C)=O)nc(N(C)C)n1
O=c1cnc2cnc(N3CCOCC3)nc2n1C1CC1
Cc1cnc(CNc2cc(-c3cccnc3)ncn2)cn1
NC(N)=NN=Cc1c(Cl)cccc1Cl
COCC(=O)Nc1c(I)c(C(=O)NC[C@@H](O)CO)c(I)c(C(=O)N(C)C[C@@H](O)CO)c1I
COc1ccc(CNc2ccnc(-c3ccccc3CN(C)C)n2)c(OC)c1
CC(=O)NCCNc1ncncc1-c1ccccc1CN(C)C
COc1ccccc1N1CCN(C[C@@H]2CN3C(=O)N(C)c4ccccc4C3=N2)CC1
COC(=O)N1CCC2(CCCN(C(=O)Nc3ccc(OC)cc3)C2)CC1
CN1CCN(c2ncc3nc(-c4cc(F)cc(F)c4)c(=O)n(C)c3n2)CC1
N#Cc1cccc(NC(=O)N2CCCC3(CCN(C(=O)c4cccc(F)c4)CC3)C2)c1
O=c1nc(N2CCOCC2)ccn1-c1nc(-c2ccccc2)oc1-c1ccccc1
FC(F)(F)c1cnc(/C=C/Nc2ccccc2Cl)c(Cl)c1
C[N+](C)(C)CCCCCC[N+](C)(C)C
O=C(Nc1cccc(Br)c1)/C(=C\c1cccnc1)NC(=O)c1ccco1
CCOCc1cnc(C)nc1NCC(=O)c1c(C)[nH]c2ccccc12
COCCNc1ccnc(-c2c(C)noc2C)n1
Cc1cccc(Nc2ccccc2C(=O)O)c1C

activity, negative = inhibition, inactive:
C[C@@H](CNC(N)=O)NC(N)=O 25.4% [at 11.4 µM]
N[C@H](CO)C(=O)NCC(=O)O (H-[dS]-Gly-OH) 19% [at 11.4 µM]
Cc1noc(NC(=O)Nc2ccccc2F)c1C#N -17.8% [at 11.4 µM]
O=S(=O)(c1cnccc1N1CCN(CCO)CC1)N1CCCC1 33.1% [at 11.4 µM]
C[N+](C)(C)/N=C\c1ccc(O)c(O)c1 12.7% [at 11.4 µM]
NC(N)=N/N=C(/c1ccccc1)c1ccc(O)cc1O -16.1% [at 11.4 µM]
COc1ccc(C(=O)CCN(C)C)c2ccccc12 -37.3% [at 11.4 µM]
O=C1CCC(c2ccccc2)(c2ccccc2)CC1 13.2% [at 11.4 µM]
C/C=C\C1=C(CO)C(=O)C2O[C@]2(CC=C(C)C)C1=O (stereo not given in full) -25.8% [at 11.4 µM]
NC(Cc1ccccc1)=NCC(=O)O 18.2% [at 11.4 µM]
O=C(O)[C@@H]1Cc2c([nH]c3ccccc23)[C@@H](CCCCO)N1 17.4% [at 11.4 µM]
Cn1cc[nH]c1=S -32.6% [at 25.6 µM]
C[C@H]1[C@H](C)OC(=O)C[C@H](O)C[C@H](O)C[C@H](O)CC[C@H](O)[C@H](O)CC(=O)C[C@H](O)[C@H](C(=O)O)[C@H](O)C[C@H](O[C@@H]2O[C@@H](C)[C@H](O)[C@@H](N)[C@@H]2O)C=CC=CC=CC=CCCC=CC=C[C@@](C)(O)[C@H]1O 33.3% [at 11.4 µM]
O=C1[C@H]2[C@H]3[C@H](O)[C@H](O)C/C(=N/OC[C@@H](O)COCc4ccco4)[C@@H]3CC[C@@H]2C(=O)N1Cc1ccc2c(c1)OCO2 -24.6% [at 11.4 µM]
COc1cc2cc3c4cc(OC)c(OC)cc4cc[n+]3c(C)c2cc1OC 44.3% [at 25.6 µM]
